Assay results reported in PubChem BioAssay (NCATS).
Results filed as inconclusive are left out. Unless noted, calls come from the whole dose curve; as a rule, active = well fitted curve in either direction with a large enough effect (not every such curve was filed as active); inconclusive = small, poorly fitted or top-dose-only effect, or another doubt; inactive = flat fitted curve, though single readings scatter.

How the values were obtained:
[1] = AP1 Signaling Pathway (AID 357); conditions: ME-180 AP-1-bla reporter, EGF-induced, beta-lactamase ratio, 5 h; at 17.2 µM (top of the series) unless noted;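 note: ME-180 reporter cells stimulated with EGF at its EC50 level; % is set by controls: 0 for no effect and ±100 for the full control effect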
Procedure, shortened: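 Cells are seeded overnight, exposed to compound titrations and an EC50 level of EGF for 5 hours at 37 °C, then loaded with CCF4 dye for 2.5 hours. Beta-lactamase activity under the AP-1 element is read as a blue/green ratio.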

[2] = NFAT Signaling Pathway (AID 444); conditions: Jurkat NFAT-bla M1, carbachol, beta-lactamase ratio, 5 h; at 17.2 µM (top of the series) unless noted;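 note: carbachol stimulus at about its EC50 of 1 µM final; % is set by controls: 0 for no effect and ±100 for the full control effect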
Procedure, shortened: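 Jurkat cells carrying an NFAT-driven β-lactamase reporter and co-transfected muscarinic M1 receptor were treated with compound plus carbachol (1 uM final, an EC50 level) for 5 h at 37 °C. CCF4 loading followed for 1 h at RT; 460/530 nm ratio gave %activity.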

[3] = Stat Signaling Pathway (AID 446); conditions: ME-180 (cervical carcinoma) SIE beta-lactamase reporter, IL-6 stimulated, 5 h; at 17.2 µM (top of the series) unless noted;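 note: ME-180 cervical cancer cells given 40 pM IL-6 alongside compound; SIE-controlled beta-lactamase reporter measured as 460/530 nm FRET emission ratio; % is set by controls: 0 for no effect and ±100 for the full control effect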
Procedure, shortened: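 Emission at 460 and 530 nm (excitation 405 nm) reports SIE-controlled beta-lactamase in ME-180 cells. Cells received compound with 40 pM IL-6 for 5 hrs at 37 C; data scaled between 300 pM IL-6 and 125 nM JAK-inhibitor controls.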

[4] = biological target: Glucocorticoid receptor (Homo sapiens) (UniProt P04150); test: GR-GFP Redistribution (AID 450;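 active = compounds whose dose series gives a full or clear partial fitted curve of increased nuclear translocation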; note: potency is the fitted concentration of half-maximal effect); conditions: U2OS GR-GFP nuclear translocation, laser cytometry, 2 h; series mostly up to 20.6 µM
Glucocorticoid receptor (Homo sapiens), sequence (P04150 whole entry, looked up): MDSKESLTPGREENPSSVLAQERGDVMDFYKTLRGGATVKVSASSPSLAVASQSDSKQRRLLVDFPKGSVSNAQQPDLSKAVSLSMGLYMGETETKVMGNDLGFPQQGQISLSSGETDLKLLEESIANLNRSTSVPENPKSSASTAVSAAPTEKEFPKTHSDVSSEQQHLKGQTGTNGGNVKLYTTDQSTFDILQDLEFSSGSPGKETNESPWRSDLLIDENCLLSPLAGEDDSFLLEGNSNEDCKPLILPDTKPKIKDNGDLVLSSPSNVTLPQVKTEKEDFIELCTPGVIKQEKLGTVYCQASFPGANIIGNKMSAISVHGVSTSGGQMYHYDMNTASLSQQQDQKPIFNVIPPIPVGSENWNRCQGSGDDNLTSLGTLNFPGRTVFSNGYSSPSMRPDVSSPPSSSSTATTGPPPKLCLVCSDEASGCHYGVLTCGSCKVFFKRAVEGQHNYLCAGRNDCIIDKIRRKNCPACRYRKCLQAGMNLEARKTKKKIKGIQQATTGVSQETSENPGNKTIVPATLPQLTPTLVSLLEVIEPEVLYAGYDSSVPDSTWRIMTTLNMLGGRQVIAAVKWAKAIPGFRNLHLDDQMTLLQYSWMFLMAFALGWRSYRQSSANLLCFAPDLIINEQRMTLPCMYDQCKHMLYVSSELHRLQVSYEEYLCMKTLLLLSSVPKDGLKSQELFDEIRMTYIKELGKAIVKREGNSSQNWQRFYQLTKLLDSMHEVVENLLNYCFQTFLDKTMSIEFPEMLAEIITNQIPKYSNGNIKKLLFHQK

c1ccc(OCc2nn3c(C4CCCCC4)nnc3s2)cc1
inactive: activity change, negative = inhibition [1] -8.37% | activity change, negative = inhibition [2] 0.0415% | activity, negative = inhibition [3] 8.07% | Potency [4] > 20.6 µM

COc1ccc(OC)c(C2/C(=C(/O)c3ccc(C)cc3)C(=O)C(=O)N2Cc2ccco2)c1 (stereo not given)
inactive: activity change, negative = inhibition [1] -0.882% | activity change, negative = inhibition [2] -17.7% | activity, negative = inhibition [3] -18.2% | Potency [4] > 20.6 µM

CCOc1nc(SCCOc2ccccc2)nc(N(C)C)n1
inactive: activity change, negative = inhibition [1] -22.1% | activity change, negative = inhibition [2] 28% | activity, negative = inhibition [3] 8.95% | Potency [4] > 20.6 µM

Cc1c(C2Nc3ccccc3NC3=C2C(=O)CC(C)(C)C3)cnn1C (stereo not given)
inactive: activity change, negative = inhibition [1] -9.46% | activity change, negative = inhibition [2] -5.95% | activity, negative = inhibition [3] 14.2% | Potency [4] > 20.6 µM

O=C(O)C(O)c1ccco1 (stereo not given)
inactive: activity change, negative = inhibition [1] -5.38% | activity change, negative = inhibition [2] -2.98% | activity, negative = inhibition [3] 1.78% | Potency [4] > 20.6 µM

CCOC(=O)CSc1nc(N(C)C)nc(N(C)C#N)n1
inactive: activity change, negative = inhibition [1] 4.52% | activity change, negative = inhibition [2] -3.44% | activity, negative = inhibition [3] -0.469% | Potency [4] > 20.6 µM

CC1(C)Cc2c(C#N)c(SCCC#N)nc(N3CCOCC3)c2CS1
inactive: activity change, negative = inhibition [1] -12.8% | activity change, negative = inhibition [2] 3.6% | activity, negative = inhibition [3] -3.44% | Potency [4] > 20.6 µM

CCN(CC)C(=O)CN(C#N)c1nc(NC(C)C)nc(NC(C)C)n1
inactive: activity change, negative = inhibition [1] 4.86% | activity change, negative = inhibition [2] -0.753% | activity, negative = inhibition [3] 8.05% | Potency [4] > 20.6 µM

CCOc1ccc(N=C2C(=O)N(CN3CCOCC3)c3ccccc32)cc1
inactive: activity change, negative = inhibition [1] 2.27% | activity change, negative = inhibition [2] 6.57% | activity, negative = inhibition [3] -3% | Potency [4] > 20.6 µM

CC(=O)Nc1ccc(S(=O)(=O)Nc2nc3n(n2)C(c2ccccc2)CC(=O)N3)cc1 (stereo not given)
inactive: activity change, negative = inhibition [1] 4.99% | activity change, negative = inhibition [2] 2.5% | activity, negative = inhibition [3] 1.09% | Potency [4] > 20.6 µM

COCCCNC(=O)C(C#N)c1nc2ccccc2nc1N1CCCC1 (stereo not given)
inactive: activity change, negative = inhibition [1] 5.84% | activity change, negative = inhibition [2] 8.15% | activity, negative = inhibition [3] 20.8% | Potency [4] > 20.6 µM

CCCNc1ncnc2c1cnn2-c1ccc(OC)cc1
inactive: activity change, negative = inhibition [1] -10.2% | activity change, negative = inhibition [2] 3.93% | activity, negative = inhibition [3] -8.63% | Potency [4] > 20.6 µM

CCCOc1cccc(C2C(C(=O)c3ccc(C)o3)=C(O)C(=O)N2CCCN(C)C)c1 (stereo not given)
inactive: activity change, negative = inhibition [1] -10.8% | activity change, negative = inhibition [2] 10.1% | activity, negative = inhibition [3] 5.19% | Potency [4] > 20.6 µM

CCOC(=O)NC(O)C(=O)c1cccs1 (stereo not given)
inactive: activity change, negative = inhibition [1] 11.6% | activity change, negative = inhibition [2] -1.46% | activity, negative = inhibition [3] 3.85% | Potency [4] > 20.6 µM

CCOC(=O)c1[nH]c2cc3c(cc2c1NC(=O)CN1CC(C)CC(C)C1)OCO3 (stereo not given)
inactive: activity change, negative = inhibition [1] -14.1% | activity change, negative = inhibition [2] -21% | activity, negative = inhibition [3] -2.27% | Potency [4] > 20.6 µM

COC(=O)C1=C(C)N=C2SC(C)C(=O)N2C1c1cccs1 (stereo not given)
inactive: activity change, negative = inhibition [1] -11.1% | activity change, negative = inhibition [2] -9.72% | activity, negative = inhibition [3] -9.23% | Potency [4] > 20.6 µM

CC(=O)c1c(OCC(=O)O)ccc2c(C)cc(=O)oc12
inactive: activity change, negative = inhibition [1] 15% | activity change, negative = inhibition [2] -8.66% | activity, negative = inhibition [3] 13.1% | Potency [4] > 20.6 µM

CC(=O)/C(C#N)=C1\NC(=O)C(Cc2ccccc2)S1 (stereo not given)
inactive: activity change, negative = inhibition [1] 0.644% | activity change, negative = inhibition [2] -11.2% | activity, negative = inhibition [3] 3.16% | Potency [4] > 20.6 µM

COc1ccc(-n2ncc3c(N4CCC(C(N)=O)CC4)ncnc32)cc1
inactive: activity change, negative = inhibition [1] -0.0678% | activity change, negative = inhibition [2] 6% | activity, negative = inhibition [3] -1.03% | Potency [4] > 20.6 µM

CCOC(=O)NC1(C(F)(F)F)C(=O)NC(C)=C1C#N (stereo not given)
inactive: activity change, negative = inhibition [1] 26.2% | activity change, negative = inhibition [2] -4.71% | activity, negative = inhibition [3] 1.98% | Potency [4] > 20.6 µM

COn1c(SC2CCCCC2)nc2ccccc2c1=O
inactive: activity change, negative = inhibition [1] -10.8% | activity change, negative = inhibition [2] 7.75% | activity, negative = inhibition [3] -9.6% | Potency [4] > 20.6 µM

COc1ccc(-c2cn3ccsc3n2)cc1
inactive: activity change, negative = inhibition [1] 11.1% | activity change, negative = inhibition [2] 4.22% | activity, negative = inhibition [3] -5.92% | Potency [4] > 20.6 µM

CC1(C)NC(=O)N(CC(O)Cn2nnc3ccccc32)C1=O (stereo not given)
inactive: activity change, negative = inhibition [1] 5.85% | activity change, negative = inhibition [2] 8.84% | activity, negative = inhibition [3] 6.79% | Potency [4] > 20.6 µM

Nc1nc2n(n1)C(c1cccs1)CC(c1ccc(Br)cc1)N2 (stereo not given)
inactive: activity change, negative = inhibition [1] 0.611% | activity change, negative = inhibition [2] 11% | activity, negative = inhibition [3] 4.42% | Potency [4] > 20.6 µM

O=C(O)CN(c1ccccc1)C1SC(=O)NC1=O (stereo not given)
inactive: activity change, negative = inhibition [1] 3.92% | activity change, negative = inhibition [2] 20.4% | activity, negative = inhibition [3] 10.5% | Potency [4] > 20.6 µM
